The values below come from ChEMBL document CHEMBL3433997, “St. Jude Leishmania screening dataset” (2016).

What all share (assay type): functional
The target of assay [1] is Solute carrier family 2, facilitated glucose transporter member 1 (Homo sapiens) (UniProt P11166). Description: ST_JUDE_LEISH: Cytotoxicity at 2uM final concentration against transgenic Leishmania Mexicana promastigotes LmGLUT1 that are glucose transport deficient and complemented with the human glucose transporter GLUT1. Activity is measured by DNA content using SYBR green in vitro.

In assay [2] the target is Hexose transporter 1 (Plasmodium falciparum) (UniProt O97467). Description: ST_JUDE_LEISH: Cytotoxicity at 2uM final concentration against transgenic Leishmania Mexicana promastigotes LmPfHT that are glucose transport deficient and complemented with the Plasmodium falciparum hexose transporter. Activity is measured by DNA content using SYBR green in vitro.
Assay [3] deals with Glucose transporter (Leishmania mexicana) (UniProt O61059). Nature of the assay: ST_JUDE_LEISH: Cytotoxicity at 2uM final concentration against transgenic Leishmania Mexicana promastigotes LmGT2 that are glucose transport deficient and complemented with the L. Mexicana glucose transporter 2. Activity is measured by DNA content using SYBR green in vitro.

Chain of Solute carrier family 2, facilitated glucose transporter member 1 (Homo sapiens) (P11166 whole entry): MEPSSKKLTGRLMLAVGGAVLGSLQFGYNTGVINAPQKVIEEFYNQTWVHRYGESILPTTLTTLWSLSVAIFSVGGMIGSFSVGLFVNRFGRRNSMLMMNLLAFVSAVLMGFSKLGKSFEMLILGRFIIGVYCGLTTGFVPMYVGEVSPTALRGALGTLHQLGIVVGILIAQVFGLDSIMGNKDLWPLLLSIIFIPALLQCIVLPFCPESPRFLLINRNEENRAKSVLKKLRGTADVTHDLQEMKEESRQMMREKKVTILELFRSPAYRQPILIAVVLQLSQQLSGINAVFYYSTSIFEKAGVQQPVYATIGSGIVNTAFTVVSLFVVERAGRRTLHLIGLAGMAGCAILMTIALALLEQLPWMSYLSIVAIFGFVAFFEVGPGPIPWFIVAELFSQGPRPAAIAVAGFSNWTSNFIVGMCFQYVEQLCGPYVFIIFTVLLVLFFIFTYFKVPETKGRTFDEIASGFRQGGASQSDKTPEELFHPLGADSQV

Regarding `Cc1cccc(C)c1C1CCN(CCCCNC(=O)c2cc3ccccc3[nH]2)CC1`, the values for the inhibition in assay [1], in assay [2] and in assay [3] were 1.79%, 0.17% and 0.3%, respectively.
In the same order, the values of `c1ccc2oc(-c3cc4ccncc4cc3OC3CCNCC3)cc2c1` are -1.3%, -3.57% and -3.28%.
`O=C(Nc1ccc(N2CCCCC2)c(Cl)c1)c1ccco1`: the inhibition in assay [1] is 0.11%; in assay [2], 0.86%; in assay [3] it was -1.58%.
Turning to `CNCCNCc1cccc(-c2ccc(-c3nc4ccccc4[nH]3)cc2)c1`, the figures for the inhibition in assay [1], in assay [2] and in assay [3] were -1.56%, 0.67% and -0.51%, respectively.
The like results for `O=S(=O)(NC1=NCCC1)c1cccc(Nc2nc(C(F)(F)F)nc3ccccc23)c1` were, in that order, -1.06%, -1.27% and -3.08%.
As to `Cc1ccc(-c2cc(C(=O)Nc3ccc(S(=O)(=O)N4CCCC(C)C4)cc3)[nH]n2)c(O)c1` (stereo not drawn), the inhibition in assay [1] was -1.53%; in assay [2], -1.98%; in assay [3], -1.01%.
The like results for `NC(=O)C1CCN(Cc2ccc(-c3ccc(-c4nc5cc(F)ccc5[nH]4)cc3)cc2)CC1` were, in that order, 12.7%, 12.7% and 10.8%.
`CCc1c(C)nc(-n2nc(C)cc2NC(=O)CC(c2ccccc2)c2ccccc2)[nH]c1=O`: the inhibition was -2.32% in assay [1], -2.23% in assay [2] and -4.35% in assay [3].
In the same order, the values of `CC(C)Cc1csc(NC(=O)C=Cc2ccco2)c1C(=O)O` are -0.28%, 0.8% and -0.08%.
The like results for `O=[N+]([O-])c1ccc(C(O)CNCCc2ccccc2)cc1OCc1ccccc1` (stereo not drawn) were, in that order, 14.1%, 14% and 15%.
For the compound `CC(=O)Nc1nc(C(=O)Nc2ccc(-c3cccc(-c4nc5cccc(C)c5[nH]4)c3)cc2)cs1`, the values for the inhibition in assay [1], in assay [2] and in assay [3] were 8.57%, 9.26% and 5.38%, respectively.
In the same order, the values of `O=S(=O)(NCCN1CCCC1)c1ccc(-c2cccc(CNCc3ccc(F)cc3)c2)cc1F` are 3.24%, 5.71% and 4.01%.
In the same order, the values of `COc1cc2c(cc1OC)CN(CCc1ccc(NC(=O)c3cc4cc(Cl)ccc4[nH]3)cc1)CC2` are 8.2%, 0.43% and 1.46%.
The like results for `CCOc1ccc(-c2nonc2NC(=O)c2ccccc2F)cc1OCC` were, in that order, -0.17%, 1% and 1.47%.
In the case of `Fc1ccc(COc2ccc(Nc3ncnc4ccc(I)cc34)cc2Cl)cc1`, the inhibition in assay [1] is 20.3%; in assay [2], 5.02%; in assay [3] it was 1.83%.
In the case of `CO/C(=C\C=C\c1cc2cc(Cl)c(Cl)cc2[nH]1)C(=O)NCCCN1CCN(c2cccc(OCC(=O)Nc3ccccc3)c2)CC1`, the inhibition in assay [1] was determined as 8.53%; in assay [2], 8.92%; in assay [3], 5.76%.
In the same order, the values of `c1nc2nc3c(c(Nc4ccc5c(c4)CCC5)n2n1)CCC3` are 3.23%, -0.85% and 1.24%.
In the same order, the values of `O=C(NCCCCN1CCC(c2ccc3ccccc3c2)CC1)c1ccc(NC(=O)c2ccc(Cl)cc2)cc1` are 2.27%, 4.42% and 4.1%.
The like results for `CC(C)CN1C(=O)c2ccc(C(=O)Nc3nccs3)cc2C1=O` were, in that order, 1.07%, 1.52% and 3.65%.
`Brc1ccc(Nc2nc(NCC3CCCO3)c3ccccc3n2)cc1` (stereo not drawn): the inhibition turned out to be 24.2% in assay [1], 22.3% in assay [2] and 8.12% in assay [3].
In the same order, the values of `COc1ccc(CSC2CCCCC23NC(=S)NC3=S)cc1` (stereo not drawn) are 4.42%, 1.41% and 3.2%.
The like results for `COc1cc(NC(=O)c2sc(-c3ccc(Cl)cc3)cc2NC(=O)CN2CC[C@@H](O)C2)ccc1OCCN1CCCC1` were, in that order, 23.1%, 15.1% and 4.88%.
In the same order, the values of `CCCCn1c(-c2ccco2)nc2c(c(=O)c3ccccc3n2C)c1=O` are 8.79%, 5.89% and 4.14%.
Turning to `c1ccc2[nH]c(-c3ccc(-c4ccc(CN5CCN(c6ccncc6)CC5)cc4)s3)nc2c1`, the inhibition came out at 6.21% in assay [1], 6.05% in assay [2] and 1.74% in assay [3].
Turning to `CCN(CCCN1CCCCC1)c1cc(C)nc(Nc2ccc(C)c(Br)c2)n1`, the inhibition in assay [1] is 4.08%; in assay [2], 6.82%; in assay [3], 7.62%.
As for `COc1cccc(C(=O)C2CC2CN(C)CCC(O)c2ccc(Cl)c(Cl)c2)c1` (stereo not drawn), the inhibition turned out to be 3.35% in assay [1], 3.48% in assay [2] and 4.04% in assay [3].
The like results for `O=C(Nc1ccc(-c2ccccc2)cc1)Nc1ccc2c(c1)CCNCC2` were, in that order, -2.5%, 0.46% and -3.69%.
`CC(=O)NC1=NC(C)(C)N(OCc2ccc(Cl)c(Cl)c2)C(NC(C)=O)=N1`: the values for the inhibition in assay [1], in assay [2] and in assay [3] were -0.21%, -0.25% and -1.61%, respectively.
The like results for `O=C(NCCCN1CCC(Cc2ccccc2)CC1)c1cc2c(Cl)nc3ccccc3c2s1` were, in that order, 0.05%, 1.9% and -0.45%.
The like results for `COc1ccc2c(c1)CC1CN(CCCCNC(=O)c3ccc(NC(=O)c4cc(Cl)cc(Cl)c4)cc3)CCN1C2` (stereo not drawn) were, in that order, 3.25%, 4.38% and 3.79%.
Turning to `O=[N+]([O-])c1cccc(CNCC2CCC(CNCc3cccc([N+](=O)[O-])c3)CC2)c1` (stereo not drawn), the inhibition in assay [1] was 2.25%; in assay [2], -2.59%; in assay [3], 1.26%.
In the same order, the values of `O=C(NC(CCCN1CCC2(CC1)OCc1ccccc12)c1ccc(Cl)c(Cl)c1)c1cc(C(F)(F)F)cc(C(F)(F)F)c1` (stereo not drawn) are 1.7%, 0.26% and -2.79%.
In the same order, the values of `CCN(CC(C)O)C(=O)c1ccc(-c2ccc(-c3nc4cccc(C)c4[nH]3)cc2)cc1` (stereo not drawn) are 6.07%, -2.57% and 0.55%.
The like results for `CC(=O)Nc1ccc(C(=O)NC2CCN(c3ccnc4cc(Cl)ccc34)C2)cc1` (stereo not drawn) were, in that order, 0.36%, 0.28% and 1.4%.
For the compound `CC1CN(c2cnn(Cc3ccc(NC(=O)Nc4ccc(F)cc4[N+](=O)[O-])cc3)c(=O)c2Cl)CC(C)N1` (stereo not drawn), the inhibition in assay [1] amounted to 2.34%; in assay [2], 1.28%; in assay [3], 2.58%.
The like results for `CC(C)(CNC(=O)C1CCN(Cc2ccc(Cl)cc2)CC1)c1nc(-c2ccc(Cl)c(O)c2)c(-c2ccncc2)[nH]1` were, in that order, 6.62%, 6.8% and 9.13%.

As usually defined, the inhibition is the drop in the measured response relative to a control, in per cent.
